# Bioassay records deposited in PubChem BioAssay by several laboratories.
# HSF-1 act – increases HSF-1 driven luciferase reporter signal; NIH3T3-HGL HSF-1 luciferase reporter, MG132, 8 h; 100% = twice DMSO control signal; activation, % at 9 µM; hit rate 1.7% among 300,000; AID 504408;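 active means mean replicate activation of at least 50% with a set share of replicates each reaching 50%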;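 further: 0% = median of the neutral control wells and 100% = twice that signal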
# HSF1 inh – HSF1 inhibition; NIH3T3-HGL HSE-luciferase, MG132-induced, luminescence 8 h; stronger effect = lower value; activity change, negative = inhibition, % at 7.5 µM (by protocol); hit rate 0.77% among 300,000;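 active means more than half of replicate wells show activity change below -50%, luminescence cut by over half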;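 further: luciferase reports HSF-1 transcriptional activity via heat shock element; 0% = median of DMSO wells and -100% = zero luminescence signal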
# HSP90 inh – HSP90 refolding inhibition in rabbit reticulocyte lysate; luciferase refolding luminescence, 3 h; inhibition, % at 5.6 µM; hit rate 0.91% among 290,000; AID 1789;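 active means inhibition above the screen-wide mean plus 3 SD, computed separately per campaign, cut at about 16% in these data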;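 further: 0% = DMSO wells and 100% = 60 µM geldanamycin wells; inhibitors lower the luminescence because luciferase stays unfolded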
# pCIP destab – p/CIP protein destabilization; Q05BA5; F442A p/CIP-EGFP cells, EGFP fluorescence, 16 h; decrease of EGFP signal, % at 10 µM; hit rate 0.01% among 290,000; AID 1984;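 active means EGFP signal decrease of at least 30% at 10 µM or well 3 SD below plate mean, unless failing retest; inactive means the rest, including hits failing retest or dose response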
# NALP1 yeast inh – blocks the NALP1 inflammasome reconstituted in yeast | S. cerevisiae NALP1/ASC/caspase-1 growth, X-gal OD620, 72 h | inhibition, % at 10 µM | hit rate 0.61% among 280,000 | AID 2071; in the data active means inhibition mostly above about 24%, no sharp cut-off; inactive means mostly below about 32%
# Hsp70 activator – switches on Hsp70 transcription; activation, % at 10 µM; hit rate 0.04% among 200,000; AID 1203; HeLa Hsp70 promoter luciferase reporter, luminescence; scaled: vehicle 0, proteasome-inhibitor control 100%;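 active means activation above the mean across all tested compounds plus 3 SD, cutoff set per campaign, cut at about 5.5% in these data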;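 further: 100% = MG132 at 30 µM as the positive control and 0% = DMSO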
# Active calls of the source: *; x = no result given. In the library only some 3.8% were active in any assay of this set; here they are far more common.
SMILES,HSF-1 act,HSF1 inh,HSP90 inh,pCIP destab,NALP1 yeast inh,Hsp70 activator
CCCC12CN3CC(C)(CN(C1)C3c1cccs1)C2=O (stereo not drawn),62*,44,2,-9,-1,x
O=S(=O)(NCC(c1cccs1)N1CCc2ccccc2C1)c1ccccc1 (stereo not drawn),7,3,x,x,x,x
COc1cc(-c2c(C#N)c(N)nc(SCc3ccncc3)c2C#N)cc(OC)c1OC,-16,-6,2,0,-24,0
O=c1c2ccccc2[nH]c(=S)n1CCN1CCCCC1,26,0,0,-19,17,x
COC(OC)c1ccnc(-c2ccc(OC(=O)c3cccs3)cc2)n1,1,-1,-2,2,4,0
CCCCCC(=O)c1c(C)[nH]c(C(=O)OCC)c1C,29,33,-2,0,20,0
Cc1cccc(NS(=O)(=O)c2ccc(C)c(C(=O)NCc3ccncc3)c2)c1,-14,-1,x,x,x,x
COc1cccc(COC(=O)c2ccc3c(c2)NC(=O)C(C)S3)c1OC (stereo not drawn),-82,-77*,x,x,x,x
COCCn1c(C)cc(C2=NNC(=Nc3ccc(OC)cc3)SC2)c1C,-21,-2,4,-1,-3,0
COc1ccc(C2Nc3ccccc3C(=O)N2NS(=O)(=O)c2ccc(C)cc2)cc1 (stereo not drawn),57*,47,-2,-11,-1,0
CCOC(=O)c1ccc(N2C(=O)CC(N3CCCC(C)C3)C2=O)cc1 (stereo not drawn),x,x,0,9,105*,-1
O=C1NC(SCCCF)=N/C1=C/c1ccc(-n2cncn2)cc1,2,-7,-5,-2,x,x
Cc1ccc(S(=O)(=O)CCN2CCC(O)(c3ccccc3)CC2)cc1,38,3,-1,-13,25,x
CCC12CN(S(=O)(=O)c3ccc(C)cc3)CC(CC)(CN(S(=O)(=O)c3ccc(C)cc3)C1)C2=O,-6,-4,-4,8,42*,0
Cc1ccc2nc(N3CCN(Cc4nnnn4Cc4ccccc4)CC3)c(C#N)cc2c1,-69,-62*,2,12,7,0
COC(=O)c1ccc(CN2CCN(CCc3ccccc3)C(CCO)C2)cc1 (stereo not drawn),-78,-72*,-3,-3,5,0
CC(C)Cc1nnc(NS(=O)(=O)Cc2ccccc2)s1,7,6,1,-19,44*,0
CC1CCCC(C)N1CCCNC(=O)c1csc2c1CCCCC2 (stereo not drawn),13,-3,0,1,17,x
Cc1c(C(=O)OCC(=O)Nc2cccc(S(N)(=O)=O)c2)oc2c1ccc1ccccc12,-8,-3,-1,14,-9,0
COC(=O)c1cc(COc2ccc3oc(C)c(C(=O)OC(C)C)c3c2)c(C)o1,-83,-80*,-1,-13,10,0
c1ccc(SCCOCCN2CCOCC2)cc1,64*,25,-6,0,6,x
COc1ccc(-c2cc(C(F)(F)F)nc(S(=O)(=O)CCCC(=O)Nc3cc(C)on3)n2)cc1OC,223*,226,0,-13,-4,0
Cc1c(NC(=O)Nc2ccccc2Cl)c(=O)n(-c2ccccc2)n1C,-8,-11,-3,-4,-12,0
COc1ccc2c(c1)sc(=N)n2C,-5,-4,-4,-16,0,0
Cc1cc(N(C)C)c(C#N)c(NCc2ccccc2)n1,93*,50,-2,-5,-3,0
SMILES,HSF-1 act,HSF1 inh,HSP90 inh,pCIP destab,NALP1 yeast inh,Hsp70 activator
COC(=O)c1nn(-c2ccc(OC)cc2)c(=O)c2c(N)sc(C)c12,2,3,-4,-7,18,0
Cc1ccc(C2(C)NC(=O)N(Cc3c(C)noc3C)C2=O)cc1 (stereo not drawn),32,17,1,-10,19*,0
Cc1nn(-c2ccccc2)c(N)c1C(O)(CSc1nccn1C)C(F)(F)F (stereo not drawn),-91,-91*,-1,-8,4,0
Cc1cc(C(=O)CCl)c(C)n1CCc1ccc(F)cc1,31,-1,-5,-8,-18,0
COc1ccccc1NC(=S)N=Nc1c(O)[nH]c2ccc(Br)cc12,86*,78,3,-11,24,x
O=C(Nc1ccccc1)C1=C[C@H](C2CCCCC2)C[C@H](OCCCCO)O1,-45,-39,x,x,x,x
O=C(COC(=O)CC1c2ccccc2CCN1S(=O)(=O)c1ccc(F)cc1)Nc1ccccc1 (stereo not drawn),-8,-4,-1,1,24,0
O=S(=O)(Nc1nc2ccccc2nc1Nc1cccc(S(=O)(=O)N2CCCCC2)c1)c1ccccc1,101*,70,-2,-26,40,0
COc1ccc(CNC(=O)CCS(=O)(=O)c2ccc3c(c2)oc(=O)n3C)cc1,-5,-1,-6,1,13,x
CC1CC(C)CN(C(=O)COC(=O)c2nn(C)c(=O)c3ccccc23)C1 (stereo not drawn),12,6,x,x,x,x
CCCCNC(=O)NC1(C(F)(F)F)Oc2ccccc2O1,12,-3,-4,-3,37*,0
CN1CCN(c2nc(-c3ccco3)cc(C(F)(F)F)n2)CC1,-5,-6,-5,-15,14,0
NS(=O)(=O)c1cccc(NC(=O)c2cccc(-c3ccc(O)cc3)c2)c1,15,3,1,2,20,x
Cc1cc(NC(=O)c2cccc(S(=O)(=O)N3CCCCC3)c2)no1,-10,1,-2,6,21,x
N#CCc1nc2ccccc2c(=O)[nH]1,65*,38,-1,-3,-2,x
O=C(CCc1nc2ccccc2c(=O)[nH]1)NCc1ccco1,-71,-65*,3,8,6,0
O=C(NCc1ccccc1)C1CCCC1,-72,-62*,0,-36,8,x
COc1ccc(OCC(=O)Nc2ccc3c(c2)nc(CCN2CCC(C)CC2)n3C)cc1,30,20,0,-5,-7,x
Cc1csc(NC(=O)c2c(O)c3c(n(CC(C)C)c2=O)CCCC3)n1,-8,-8,-1,2,31*,0
O=C(COC(=O)CN1C(=O)c2cccc([N+](=O)[O-])c2C1=O)NC1CCS(=O)(=O)C1 (stereo not drawn),-1,-8,3,9,6,x
O=C(O)c1cc([N+](=O)[O-])cc([N+](=O)[O-])c1N1CCN(c2cccc(C(F)(F)F)c2)CC1,8,-5,4,-12,3,x
CC(OC(=O)c1nsc(Cl)c1Cl)C(=O)NCc1ccc2c(c1)OCO2 (stereo not drawn),-88,-85*,-1,-10,9,0
C=C1c2ccccc2NC(=S)N1Cc1ccc2c(c1)OCO2,47,20,7,13,-8,0
Cc1ccc(NC2OC(CO)C(O)C2O)cc1[N+](=O)[O-] (stereo not drawn),72*,30,4,6,23,0
O=C(NC1CC1)c1cc2c(s1)-c1ccccc1OC2,35,25,2,6,34*,0
